The list is not random: actives were taken first. Their share in the collection is about 12%.
SARS PLP yeast: blocks SARS-CoV papain-like protease in a yeast assay; Potency, µM (doses to about 32.9 µM), inactives show top-dose activity, positive = growth rescue, hits mostly activators; 330,000 tested, 0.19% active; S. cerevisiae expressing SARS-CoV PLpro, growth rescue; calls by dose curve; note: 0% is about no effect; nearly all actives have a fitted effect of over 55% in size
NS1 inh: inhibitors of influenza NS1 protein function | 270,000 tested, 0.4% active | Potency, µM (top dose mostly 46.1 µM), inactives show top-dose activity, positive = more growth | AID 2326; calls by dose curve; note: actives are rising curves; nearly all actives have a fitted effect of over 50% in size
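Read-out: OD600 growth recovery of NS1-expressing budding yeast. Cells grown overnight at 30C in -URA glucose medium, washed, resuspended and diluted 1:100 in 2% galactose assay medium, pH 6.0. Same strain lacking NS1 served as positive control.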
AMA1 RON2 block: disrupts binding of P. falciparum AMA1 to RON2 | Potency, µM (highest dose often 58.2 µM), for inactives: at the top dose activity change, negative = inhibition, actives largely listed as inhibitors | AlphaScreen AMA1-biotinylated RON2 peptide binding | 360,000 tested, 0.2% active;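 note: 0% = vehicle wells and -100% = peptide control; nearly all actives have a fitted effect of over 45% in size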
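AMA1 (3D7) with his tag at 25 nM final met compounds first, then biotinylated RON2 peptide at 25 nM; detection used donor plus acceptor beads, 10 µg/mL apiece, read by AlphaScreen after 30 min at room temperature.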
Pf growth 96h: P. falciparum growth inhibition at 96 hours. Potency, µM (top dose mostly 28.7 µM), without a hit: top-dose activity change, negative = inhibition, hits mostly inhibitors. 320,000 tested, 6.9% active. P. falciparum luciferase reporter growth, 96 h. AID 504834; note: % is set by controls: 0 for no effect and ±100 for the full control effect
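Plates of compound plus infected erythrocytes (2% hematocrit, 0.05% parasitemia final) incubate 96 hours, 37 C, 5% CO2. Detection reagent added; reduced luminescence from the parasites' luciferase reporter flags inhibition.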
Pf growth 48h: P. falciparum growth inhibition at 48 hours (one generation) | Potency, µM (doses to about 28.7 µM), for the others: at the highest dose activity change, negative = inhibition, actives largely listed as inhibitors | AID 504832 | 310,000 tested, 5.9% active | P. falciparum luciferase growth in erythrocytes, 48 h; note: % is set by controls: 0 for no effect and ±100 for the full control effect
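Read-out is firefly luciferase luminescence from an integrated reporter in P. falciparum, so falling signal marks reduced parasite growth. Infected erythrocytes were at 2% hematocrit and 0.1% parasitemia (final) in Albumax-supplemented RPMI 1640.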
HCV inh: HCV inhibition. 340,000 tested, 3.4% active. Huh7.5.1 HCVcc-Cre infection, luciferase reporter, 44 h. Potency, µM (top dose mostly 41.8 µM), inactives show top-dose activity change, negative = inhibition, most hits filed as inhibitors. AID 651820; note: % is set by controls: 0 for no effect and ±100 for the full control effect
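After 44 h co-culture of compound, cells and HCVcc-Cre (~0.5 moi), substrate is added for 15 min at room temperature and luciferase measured over 15 sec. Cells were seeded at 1,000/well and pre-cultured 4 h.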
* marks the source's active call; other numbers are inactive results; [ ] = another dose, or the depositor's remark. Unless noted, calls come from the whole dose curve; as a rule, active = well fitted curve in the direction sought with a large enough effect; inconclusive = small, poorly fitted or top-dose-only effect, or another doubt; inactive = no such curve, though single readings can be large; an effect the other way counts as inactive or inconclusive. Potency is the fitted concentration of half-maximal effect.

Results for COC(=O)[C@@H]1Cc2c([nH]c3ccccc23)C(C)(C)N1C(=O)CCl ?
SARS PLP yeast: -2%; NS1 inh: 1%; AMA1 RON2 block: -6%; Pf growth 96h: inconclusive; Pf growth 48h: 12µM*; HCV inh: 1µM*

What do the screens show for `Cc1cc(C)cc(CSc2ccc(S(=O)(=O)N3CCCC3)cn2)c1`?
SARS PLP yeast: -11%; AMA1 RON2 block: 18%; Pf growth 96h: 9.3µM*; Pf growth 48h: 9.3µM*; HCV inh: inconclusive

How did C[C@@H](NC(=O)c1nc[nH]c1C(=O)NCCCCCNC(=O)OC(C)(C)C)c1ccccc1 do in these assays?
SARS PLP yeast: -5%; AMA1 RON2 block: 131%; HCV inh: inconclusive

What do the screens show for `COc1ccc(/C=C/c2c(-c3ccc(OC)cc3)sc3ccc(N4CCOCC4)cc23)cc1`?
SARS PLP yeast: -7%; NS1 inh: 21%; AMA1 RON2 block: -23%; Pf growth 96h: inconclusive; Pf growth 48h: inconclusive; HCV inh: -5%

How did O=C(NC1CCN(S(=O)(=O)c2cccc(Cl)c2)CC1)C1CCCCC1 do in these assays?
SARS PLP yeast: 9%; NS1 inh: 13%; AMA1 RON2 block: 19%; Pf growth 96h: -2%; Pf growth 48h: 3%; HCV inh: -10%

Results for COc1ccc(-c2cc(C3CC3)nc(SCC(=O)c3cccs3)c2C#N)cc1 ?
SARS PLP yeast: 1%; NS1 inh: 9%; AMA1 RON2 block: -10%; Pf growth 96h: inconclusive; Pf growth 48h: -29%; HCV inh: inconclusive

How did Cc1ccc2nc(/N=C(\N)NC(=O)NC3CCCCC3)nc(C)c2c1 do in these assays?
SARS PLP yeast: 0%; NS1 inh: -8%; AMA1 RON2 block: 5%; Pf growth 96h: inconclusive; Pf growth 48h: inconclusive; HCV inh: 11µM*

How did O=C(Cc1ccc(O)cc1)N/N=C/c1cccnc1 do in these assays?
SARS PLP yeast: -1%; NS1 inh: 7%; AMA1 RON2 block: 34%; Pf growth 96h: 9%; Pf growth 48h: 16%; HCV inh: -1%

How did CCOc1cc(C(c2c(C)[nH][nH]c2=O)c2c(C)[nH][nH]c2=O)cc(Br)c1OC do in these assays?
SARS PLP yeast: -2%; NS1 inh: 3%; AMA1 RON2 block: -2%; Pf growth 96h: inactive; Pf growth 48h: -15%[0.00184 µM]; HCV inh: 25%

How did CCCn1c(N2CCN(Cc3cccc(C)c3)CC2)nc2c1c(=O)[nH]c(=O)n2C do in these assays?
SARS PLP yeast: -1%; NS1 inh: 4%; AMA1 RON2 block: 16%; Pf growth 96h: 1.9µM*; HCV inh: -20%

Results for NNC(=O)Cn1c(COc2ccc(Cl)cc2)nc2ccccc21 ?
SARS PLP yeast: 3%; NS1 inh: inconclusive; AMA1 RON2 block: 41%; Pf growth 96h: inconclusive; Pf growth 48h: -29%; HCV inh: 11µM*

What do the screens show for `Nc1nc(SCn2nnc3ccccc3c2=O)n[nH]1`?
SARS PLP yeast: 1%; NS1 inh: 11%; AMA1 RON2 block: -1%; Pf growth 96h: 18%; Pf growth 48h: 9%; HCV inh: -1%

What do the screens show for `CCOc1ccc(CNCCCSc2ncccn2)cc1`?
SARS PLP yeast: -2%; NS1 inh: -3%; AMA1 RON2 block: 9%; Pf growth 96h: 10µM*; Pf growth 48h: -15%; HCV inh: -2%

How did Cc1ccccc1NC(=O)Cn1nnc(S(=O)(=O)c2ccc(C(C)(C)C)cc2)c1N do in these assays?
SARS PLP yeast: -4%; NS1 inh: -7%; AMA1 RON2 block: -8%; Pf growth 96h: -3%; Pf growth 48h: 20%; HCV inh: inconclusive

How did O=C(CCCCCn1nnc2ccccc2c1=O)Nc1ccccc1Cl do in these assays?
SARS PLP yeast: 1%; NS1 inh: 3%; AMA1 RON2 block: 7%; Pf growth 96h: -16%; Pf growth 48h: 18%; HCV inh: -8%

How did O=C(O)CCC/C=C\C[C@@H]1[C@@H](/C=C/[C@@H](O)COc2cccc(C(F)(F)F)c2)[C@H](O)C[C@@H]1O do in these assays?
Pf growth 96h: 0.95µM*; Pf growth 48h: -9%

How did O=C(Nc1nccs1)c1cc(-c2ccccc2)nc2ccccc12 do in these assays?
SARS PLP yeast: 15%; NS1 inh: 4%; AMA1 RON2 block: 55%; Pf growth 96h: 3.3µM*; Pf growth 48h: 2.6µM*; HCV inh: inconclusive

How did Nc1cc2c(cc1Cl)-c1ccccc1C2=NO do in these assays?
AMA1 RON2 block: 0%; HCV inh: 5µM*

What do the screens show for `CCOc1cccc2sc(=NC(=O)c3ccco3)n(CC(=O)OC)c12`?
SARS PLP yeast: 1%; NS1 inh: -3%; AMA1 RON2 block: 6%; Pf growth 96h: -28%; Pf growth 48h: inconclusive; HCV inh: 11µM*

How did Oc1ccc(Br)cc1-c1cc(-c2ccco2)[nH]n1 do in these assays?
SARS PLP yeast: -30%; NS1 inh: -172%; AMA1 RON2 block: 31%; Pf growth 48h: 12µM*; HCV inh: inconclusive

How did OC(c1ccccc1)(c1nc(-c2ccccc2)cs1)C(F)(F)F (stereo unspecified) do in these assays?
AMA1 RON2 block: 19%

How did Cc1ccc(NC(=O)C2=C(C(=O)O)CCCC2)cc1F do in these assays?
SARS PLP yeast: -6%; NS1 inh: 17%; AMA1 RON2 block: -1%; Pf growth 96h: -27%; Pf growth 48h: 30%; HCV inh: 12%

What do the screens show for `CC(SC1=NCCN1S(=O)(=O)c1ccccc1)c1ccccc1` (stereo unspecified)?
SARS PLP yeast: -3%; NS1 inh: -6%; AMA1 RON2 block: 4%; Pf growth 96h: 13µM*; Pf growth 48h: -23%; HCV inh: inconclusive

How did N#C/C(=C\Nc1ccc2cn[nH]c2c1)c1nc(-c2ccc(Cl)cc2)cs1 do in these assays?
SARS PLP yeast: 1%; AMA1 RON2 block: 9%; Pf growth 96h: 4.1µM*; Pf growth 48h: inconclusive; HCV inh: inconclusive

How did Cc1ccc(C2(C(=O)N3CCC(n4nc(-c5ccccc5)oc4=O)CC3)CC2)cc1 do in these assays?
SARS PLP yeast: -8%; NS1 inh: -15%; AMA1 RON2 block: -6%; Pf growth 96h: -1%; Pf growth 48h: inconclusive; HCV inh: inconclusive

Source: PubChem (National Center for Advancing Translational Sciences (NCATS))
